About 1,400 (0.45%) of roughly 310,000 compounds were called active.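 The calls were made as follows: active = B-score, a plate-corrected calcium signal, over three deviations above library mean, with baseline fluorescence within five deviations of library mean; inactive = the rest.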 The list comes from a sample in which actives are over-represented; it also holds similar structures and randomly drawn compounds.
molecular target: Regulator of G-protein signaling 4 (Homo sapiens) (UniProt P49798); assay: blockers of RGS4 function in M3R calcium signaling – cell-based, HEK293 M3R inducible RGS4, calcium flux, primary screen (AID 463165); settings: Fluo-4 calcium flux, at 10 µM, triggered by carbachol at its EC20; active compounds read high;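 also: RGS4 expression induced by doxycycline in cells with stable M3 receptor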;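 as to B-score: B-score is computed from the integrated fluorescence ratio over baseline after carbachol; higher B-score means a larger calcium signal and so more RGS4 inhibition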
Sequence (P49798 whole entry, looked up): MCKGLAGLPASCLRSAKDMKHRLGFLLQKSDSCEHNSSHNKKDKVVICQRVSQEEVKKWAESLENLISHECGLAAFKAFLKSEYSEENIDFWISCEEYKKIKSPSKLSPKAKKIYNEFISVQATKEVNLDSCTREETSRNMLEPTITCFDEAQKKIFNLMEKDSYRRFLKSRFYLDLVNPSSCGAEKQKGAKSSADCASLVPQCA

B-score, inactive:
CCN(CC)S(=O)(=O)c1ccc(N2CC(C(=O)NCc3cccnc3)CC2=O)cc1 (centres undefined), O=c1c2cc([N+](=O)[O-])ccc2nc2n1CCC2, O=C(CSc1ncn[nH]1)N/N=C/c1ccc(F)cc1, O=S(=O)(Nc1ccc2[nH]ncc2c1)c1ccccc1Cl, O=C(CNC(=O)[C@@H]1Cc2ccccc2CN1)NC1CCCCC1, C=CC(COCc1ccccc1)N(Cc1ccccc1)S(=O)(=O)c1ccccc1Br (centres undefined), O=c1[nH]c(N2CCOCC2)nc2ccccc12, C(=N\N1CCN(c2ccccn2)CC1)/C1=C(N2CCOCC2)C(=C/c2ccccc2)/CC1, CC(C)OCCCNC(=O)CN1C(=O)/C(=C/c2ccccc2F)Oc2ccccc21, COc1ccc(Oc2cn[nH]c2-c2ccc(OC)cc2O)cc1, CC(C)CN(C(=O)CN1CCN(S(=O)(=O)c2ccccc2)CC1)c1c(N)n(CC(C)C)c(=O)[nH]c1=O, COC(=O)c1cn(CC(=O)NCc2cccs2)c2ccccc12, CC1CCCCC1NC(=O)c1cc(=O)[nH]c2ccccc12 (centres undefined), O=C(NCc1cccs1)c1ccc(CS(=O)Cc2ccccc2Cl)o1 (centres undefined), CN1C(=O)/C(=C\c2ccc(-c3ccccc3)o2)SC1=S, Cc1ccc(NC(=O)N2CCC(c3nc4c(nnn4Cc4c(F)cccc4Cl)c(=O)[nH]3)CC2)cc1, CCCCN1C(=O)C(C)=C(C)C1OCCc1ccc(OC)c(OC)c1 (centres undefined), Cc1nc(-c2ccccc2)sc1C(=O)/C=C/N(C)C, O=C(CN1CCN(S(=O)(=O)c2ccc3ccccc3c2)CC1)NC(=O)NC1CCCCC1, O=C(Nc1ccccc1)C1CCN(C(=O)c2ccc(Br)cc2)CC1, O=C(NCc1ccc(F)cc1)C1CCC(CNc2c(N3CCOCC3)c(=O)c2=O)CC1 (centres undefined), CN(C)c1ccc(CNC2C3CC4CC(C3)CC2C4)cc1 (centres undefined), CCOC(=O)c1c(NC(C)=O)sc2c(O)c(Br)ccc12, COc1ccc(C)cc1NC(=O)CSc1nnc2ccc(-c3ccccn3)nn12, COc1cc2c(cc1OC)C(Nc1ccc(S(N)(=O)=O)cc1)=NC(C)(C)C2, O=C(/C=C/c1ccc(Cl)cc1Cl)c1cccnc1, FC(F)(F)c1ccc(-n2cn[nH]c2=S)cc1, COc1cc(/C=C2/C(=O)ON=C2C)ccc1OCc1cccc(F)c1, COc1ccc(S(=O)(=O)NCCc2cc3ccc(C)c(C)c3[nH]c2=O)cc1, COc1cc(/C=C2/C(=O)ON=C2C)ccc1OCc1ccccc1F, C=CCOc1cccc(C2NC(=O)c3ccccc3O2)c1 (centres undefined), Cc1ccc(-n2[nH]c(C)c(/C=N/NC(=O)c3cccc([N+](=O)[O-])c3)c2=O)cc1C, Nc1ccccc1/C=N\N=C/c1ccccc1N, O=S(=O)(Cc1cc(Sc2ccccc2)nc(-c2ccccc2)n1)c1ccccc1, Cc1cccc(OCCCC(=O)Nc2ccc(S(=O)(=O)N3CCCC3)cc2)c1, CCOC1CS(=O)(=O)CC1OCC (centres undefined), CC(CO)NCC12CC3CC(CC(C3)C1)C2 (centres undefined), CS(=O)(=O)c1ccc(C(=O)OCC(=O)NNC(=O)COc2ccc(Cl)cc2)cc1, Nc1nc(NCC2CCCO2)nc(Nc2ccccc2F)c1[N+](=O)[O-] (centres undefined), CC(Oc1ccccc1)C(=O)Nc1c2c(nn1-c1ccccc1)CS(=O)C2 (centres undefined), O=C(O)C1C2C=CC(O2)C1C(=O)NCCc1cccc(Cl)c1 (centres undefined), S=c1[nH]nc(-c2cccs2)n1/N=C/c1cccs1, OCCCC1CCCCN1Cc1nc(Cc2ccccc2Cl)no1 (centres undefined), COc1ccc2oc(C(=O)OCC(=O)N(CC(C)C)c3c(N)n(Cc4ccccc4)c(=O)[nH]c3=O)c(C)c2c1, COc1ccccc1N1CCN(S(=O)(=O)CCNC(=O)c2ccc(OC(C)C)cc2)CC1, CC(C)(CNC(=O)c1cc(=O)[nH]c2ccccc12)N1CCOCC1, Cc1nn(-c2ccccc2)c2c1C(c1ccc(F)cc1)C(C#N)=C(N)O2 (centres undefined), COc1cc(NC(=O)CSC(=S)N2CCCC2)c(OC)cc1Cl, O=C1CCNCCN1[C@H](CO)Cc1ccccc1, O=C(OCc1cc(Cl)ccc1OC(F)F)c1cccnc1, C#CCOc1ccccc1/C=C1/C(=O)ON=C1C, O=C(CSCc1ccccc1)Nc1ccccc1, Nc1nc(Nc2ccccc2F)nc(NC2CCCCC2)c1[N+](=O)[O-], Cc1ccc(S(=O)(=O)N(CC(=O)NN=C2CCN(C)CC2)c2ccc(F)cc2)cc1, Cc1c(NC(=O)c2cccnc2)c(=O)n(-c2ccccc2)n1C, CCC1(C(=O)c2ccccc2)C(c2cccc([N+](=O)[O-])c2)C1(C(=O)OC)C(=O)OC (centres undefined), Cn1c(N2CCOCC2)c(C=O)c2ccccc21, COC(=O)c1c(C(=O)OC)c2n(c1C)CCS2, CC1=NN(c2ccc(Cl)c(C(=O)O)c2)C(=O)/C1=C/c1ccc(-c2ccccc2[N+](=O)[O-])o1, COc1ccc(-c2nc3cc([N+](=O)[O-])ccc3o2)cc1OC, S=c1[nH]nc(-c2cc(-c3ccccc3)n[nH]2)n1/N=C/c1c2ccccc2cc2ccccc12, O=C(Cn1ccc2cc(S(=O)(=O)N3CCCC3)ccc21)NCc1ccccc1, CCC(c1nnnn1Cc1ccccc1)N(Cc1cc2cc(OC)ccc2[nH]c1=O)CC1CCCO1 (centres undefined), Cc1csc(NC(=O)C2=COCCO2)n1, COc1cc2c(cc1OC)C(C(C)C)=NC(C)(C)C2, CN=C(NC#N)NCCSCc1nc[nH]c1C, Clc1ccc(CN2CCN(/N=C/c3cccnc3)CC2)cc1, CC(=O)NCCC(=O)Nc1nc(-c2ccc3c(c2)OCCO3)cs1, CCOC(=O)CSc1nc(C)c(Oc2ccc(Cl)cc2Cl)c(=O)[nH]1, Cc1cc(C)nc(SCC(=O)c2ccc(Cl)cc2)n1, Cc1cccc(CN2CCN(Cc3cnn(-c4ccccc4F)c3)CC2CCO)n1 (centres undefined), Cc1cc(C)c2[nH]c(=O)c(C(c3nnnn3Cc3ccc4c(c3)OCO4)N3CCCC3)cc2c1 (centres undefined), CC(CO)N1CCS(=O)(=O)CC1 (centres undefined), Cc1ccc(C(=O)/C=C/c2c(C)nn(-c3ccccc3)c2Cl)cc1, CC(=O)c1cccc(NC(=O)C2CCCN2S(=O)(=O)c2cccc3nsnc23)c1 (centres undefined), N#Cc1ccc(/C=C2\CCn3c2nc2cc(C(=O)O)ccc2c3=O)cc1, COC(=O)/C=C(\Oc1ccccc1)C1(O)CCCCC1, Cc1cccc(-c2nnc(SCC(=O)O)n2Cc2ccccc2)c1, Cc1cc(=O)oc2cc(OC(C)C(=O)Nc3ccc(N4CCOCC4)cc3)ccc12 (centres undefined), Cc1ccc(NC(=O)OCc2cncs2)cc1, COc1cccc(N2CC(C(=O)NCc3n[nH]c(=O)c4ccccc34)CC2=O)c1 (centres undefined), Cc1ccc(/C=N/NC(=O)CSc2ccccn2)o1, Nc1nc(-c2ccccc2)cc(-c2ccccc2)n1, CCC(C)c1ccc(O)c(/C=N/O)c1 (centres undefined), Cc1nc(Nc2ccc(S(=O)(=O)N3CCCC3)cc2)c2nnn(Cc3ccccc3)c2n1, O=C(CN1CCC(O)(c2ccccc2)CC1)Nc1ccc2c(c1)OCCO2

B-score, active:
C[C@H](NC(=O)c1nc[nH]c1C(=O)NCC(=O)OC(C)(C)C)c1ccccc1 5.48, Cc1ccsc1/C=N/n1c(=S)[nH]nc(C)c1=O 5.78, Cc1nc(-c2ccccc2)sc1C(=O)/C=C/c1ccccc1 11.9, O=C(O)c1ccc2c(c1)C(=O)N(c1ccc(/C=C/C(=O)c3ccccc3)cc1)C2=O 24.6, O=C(Nc1ccc(Cl)cc1)OCc1cc(-c2ccccc2)on1 6.27, Cc1ccc(C)c(Cn2nnc3c(=O)[nH]c(C(=O)Nc4ccc(F)cc4)nc32)c1 7.87, CCCCOC(=O)CNc1nnc(SCC(=O)OCC)[nH]c1=O 26.4, C=CCNc1nc(N)c([N+](=O)[O-])c(NC2CCCCC2)n1 7.68, Oc1ccc(/C=N/Nc2ccc(C(F)(F)F)cn2)cc1O 9.02, CNCC(O)c1ccc(O)c(O)c1 (centres undefined) 6, Cc1cc(C)nc(S/C=C/C(=O)c2ccccc2)n1 10.7, O=C1Nc2ccc(Br)cc2/C1=N/N=C/C1=C(N2CCOCC2)C(=C\c2ccccc2)/CC1 13.1, COc1ccc(S(=O)(=O)Nc2ccc(O)c(Sc3nc4ccccc4s3)c2)cc1 5.99, O=C(/C=C/c1ccc(Cl)c([N+](=O)[O-])c1)c1ccc(O)cc1 6.92, CCC(c1nnnn1Cc1ccco1)N(Cc1cc2cc(OC)ccc2[nH]c1=O)C1CCCCC1 (centres undefined) 16.8, COc1ccccc1C1C(C#N)=C(N)Oc2c1c(-c1ccccc1)nn2-c1ccccc1 (centres undefined) 8.32, C=CCOc1ccc(/C=C2/C(=O)ON=C2C)cc1OCC 9.13, O=C1/C(=C\c2cccnc2)CN(Cc2ccccc2)C/C1=C\c1cccnc1 20.8, O=C(O)C(c1ccccc1)N1C(=O)/C(=C\c2ccc(-c3cccc(Cl)c3)o2)SC1=S (centres undefined) 10.3, Brc1ccc(-c2csc(N/N=C/c3cccnc3)n2)cc1 7.99, COc1ccc(C(C[N+](=O)[O-])n2nc(C)cc2C)cc1 (centres undefined) 5.35, CCc1nnc(NS(=O)(=O)c2ccc(N=Cc3c(C)[nH]n(-c4ccc(C)cc4)c3=O)cc2)s1 5.86, Cc1ccc(/C=C2\CCn3c2nc2cc(C(=O)O)ccc2c3=O)c(C)c1 6.23
